Glioma ERSR ind: inducers of ER stress response in human glioma cells | hit rate 0.02% among 420,000 | AID 602332 | U87-MG GRP78 promoter luciferase reporter, 16 h | Potency, µM, for inactives: at the highest dose activation, hits mostly activators; also: potency is read from the fitted curve at half-maximal effect; series mostly up to about 76 µM; % of control where 0% means no effect; nearly all actives have a fitted effect of over 35% in size
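Stably transfected U87-MG glioma cells carrying a GRP78-based luciferase sensor; 16 h compound incubation. Luminescence end-point read 10 min after Bright-Glo addition at room temperature.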
Eya2 inh: inhibitors of human Eya2 phosphatase activity; hit rate 0.006% among 330,000; recombinant Eya2, OMFP fluorescence dephosphorylation (OMFP is methylfluorescein phosphate); O00167; Potency, µM (top dose mostly 76.9 µM), without a hit: at the highest dose activity, negative = inhibition, most hits filed as inhibitors; also: potency is read from the fitted curve at half-maximal effect; % is scaled to controls: 0 for no effect and ±100 for the full control effect
Target sequence (O00167 whole entry, looked up): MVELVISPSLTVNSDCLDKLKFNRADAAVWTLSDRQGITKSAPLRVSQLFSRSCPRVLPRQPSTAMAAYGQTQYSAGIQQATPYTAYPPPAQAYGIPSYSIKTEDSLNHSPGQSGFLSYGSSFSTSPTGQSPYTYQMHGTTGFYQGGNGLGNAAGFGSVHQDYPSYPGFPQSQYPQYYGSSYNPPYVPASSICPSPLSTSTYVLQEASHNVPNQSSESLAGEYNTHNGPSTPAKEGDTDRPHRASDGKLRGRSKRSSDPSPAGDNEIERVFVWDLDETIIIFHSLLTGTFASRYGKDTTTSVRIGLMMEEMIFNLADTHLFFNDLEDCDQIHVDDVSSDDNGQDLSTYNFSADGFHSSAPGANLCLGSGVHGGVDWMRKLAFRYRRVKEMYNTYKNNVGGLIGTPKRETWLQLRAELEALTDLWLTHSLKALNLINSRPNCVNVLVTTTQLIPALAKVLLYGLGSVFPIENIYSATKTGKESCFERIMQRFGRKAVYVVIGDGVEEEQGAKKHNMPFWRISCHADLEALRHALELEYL
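Eya2 (0.2 uM) preincubated 10 min at ambient with compound, then OMFP substrate added at 50 uM; 10 min reaction in 50 mM HEPES pH 7.5, 50 mM NaCl, 5 uM MgCl2, 0.05% BSA, 1 mM DTT. Fluorescence read at Ex 485/Em 525 nm.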
CtBP-E1A inh: inhibitors of CtBP/E1A interaction; activity change, % (test concentration not listed); AID 651724; AlphaScreen GST-E1A/His-CtBP binding, 1536-well; hits give low values; hit rate 0.49% among 340,000; in the data active = activity change below about -65%; inconclusive = mostly about -30% to -63%; also: % is scaled to controls: 0 for no effect and ±100 for the full control effect
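In 5 uL wells, 23 nL compound meets equimolar GST-E1A and His-CtBP (5X stock 125 nM each) for 2 h, 37 °C. Beads (5X, 50 ug/mL) then 1 h, 37 °C, dark.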
Six1-Eya2 blk: Six1/Eya2 interaction inhibition; Q15475+O00167; AlphaScreen GST-Six1/His-Eya2 binding, biochemical; hits give low values; activity change, % (concentration not given with the values); hit rate 0.56% among 360,000; AID 651725; in the data active = activity change below about -65%; inconclusive = mostly about -30% to -63%; also: % is scaled to controls: 0 for no effect and ±100 for the full control effect
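AlphaScreen with GST-Six1 and His-Eya2 (5X mix: 250 nM and 500 nM), glutathione donor and nickel acceptor beads; buffer 50 mM Tris pH 8.0, 300 mM NaCl, 1 mM TCEP; 1 h at 37 C in the dark.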
Active calls of the source: *; u = inconclusive; x = no result shown. Sampled rows, rich in hits. Any-hit rate of the full collection: about 0.58%. Unless noted, calls follow the shape of the dose curve; as a rule, active = well fitted curve in the direction sought with a large enough effect; inconclusive = small, poorly fitted or top-dose-only effect, or another doubt; inactive = no such curve, though single readings can be large; an effect the other way counts as inactive or inconclusive.

SMILES | Glioma ERSR ind | Eya2 inh | CtBP-E1A inh | Six1-Eya2 blk
O=[N+]([O-])c1ccc(O)c(/C=N/Nc2ccccn2)c1 | u | -7% | -92* | -90*
COCc1c(C(=O)N2CCN(C3CCCC3)CC2)cnn1-c1ncc2c(n1)-c1ccccc1CCC2 | -6% | x | x | x
Cc1n[nH]c(=S)n(NC(=O)/C=C/C(=O)Nn2c(=S)[nH]nc(C)c2=O)c1=O | -1% | 5% | u | -88*
Cc1ccccc1C(=O)/C(C#N)=N/Nc1c(C)n(C)n(-c2ccccc2)c1=O | -6% | -7% | -70* | -68*
Oc1ccc(CN2CCc3ccccc3C2)c2cccnc12 | -6% | x | -95* | -94*
O=C(O)c1cccc(NC(=S)N/N=C/c2ccccn2)c1 | -13% | 7% | x | -76*
CC(C)(C)n1ncc2c(=O)n(Cc3ccc(C#N)cc3F)cnc21 | -4% | x | x | x
COc1cc2nc(N3CCCC(O)C3)c(CNCc3ccccc3C(F)(F)F)cc2c(OC)c1OC (centres undefined) | -4% | x | x | x
Cc1[nH]n(-c2ccccc2)c(=O)c1/C=N/Nc1nncc(-c2ccccc2)n1 | -1% | -15% | -91* | -91*
Cc1ccc(CNC(=O)C2CCCN2S(=O)(=O)c2ccc(F)cc2)cc1 (centres undefined) | -1% | -4% | -2 | 3
COc1ccccc1N1CCN(/N=C/C=C/c2ccccc2[N+](=O)[O-])CC1 | 1% | -10% | -65* | u
O=C(Nc1ccc(C(=O)O)cc1)/C(=C\c1ccc([N+](=O)[O-])cc1)NC(=O)c1ccco1 | 0% | x | 7 | 4
O=c1[nH]c(N/N=C/c2ccc(O)cc2)nc2ccccc12 | -6% | -12% | -68* | u
CO[C@H]1[C@H](NC(=O)c2ccncc2)c2ccccc2C12CCN(C(=O)c1ccoc1)CC2 | -2% | x | x | x
Sc1oc(-c2ccccc2)cc1C=Nc1ccccc1 | 8% | -12% | -73* | -71*
Cc1ccc(C)c(NC(=S)c2ccccn2)c1 | 6% | 11% | -67* | u
Cc1ccc(C)c(NC(=O)CCc2ccc(C)o2)c1 | 4% | -4% | x | 3
FC(F)(F)c1cnc(-c2cc3c(c(OCC4CCCO4)c2)OCCN(Cc2cccn2-c2nccs2)C3)c(Cl)c1 (centres undefined) | 2% | x | x | x
Clc1nc(-c2ccccn2)nc2scc(-c3ccccc3)c12 | -7% | -11% | -9 | -73*
C/C(=N\NC(=O)C1COc2ccccc2O1)c1ccccn1 (centres undefined) | -1% | 0% | -86* | -91*
COc1ccc2c(c1)CCc1cnc(-n3ncc(C(=O)NCc4cc(C)no4)c3C3CC3)nc1-2 | 4% | x | x | x
CC(=O)N1CN(CCCn2ccnc2)Cc2c1sc1c2CCCC1 | 2% | 2% | -11 | -6
c1ccc(-c2nnc(-c3ccccn3)c(-c3ccccn3)n2)nc1 | -2% | -18% | u | -22
CCCOCc1ccc(O)c2ncccc12 | -7% | -1% | -94* | -70*
O=C(CC(=O)N/N=C/c1ccccc1O)NCc1cccnc1 | 3% | 6% | -2 | -90*
SMILES | Glioma ERSR ind | Eya2 inh | CtBP-E1A inh | Six1-Eya2 blk
Oc1ccc2ccccc2c1N=Nc1ccc(F)cc1 | 4% | 13% | -24 | u
C=CCNc1nc(-c2c(C)nc3ncccn23)cs1 | -4% | -10% | -15 | -17
COc1ccc(Cl)c2c1[nH]c1nc(SCc3ccccn3)nnc12 | -2% | 16% | u | -67*
CC(=O)N1CCC[C@H]1C(=O)NCC1Cc2cc(-c3cnccn3)cc(Cl)c2O1 (some centres undefined) | -2% | x | x | x
COc1ccc2ccccc2c1CN1CCC2(CCC(CNC(=O)c3ccccc3)O2)CC1 (centres undefined) | 1% | x | x | x
O=C(/C=C\c1ccccc1)Oc1cccc2cccnc12 | 0% | -10% | x | -67*
Oc1ccc(Cl)c2cccnc12 | -4% | x | -95* | -91*
COCCCNC(=S)NNC(=O)c1ccccn1 | -1% | -5% | -87* | -93*
CCCNC(=O)Nc1nc(C(N)c2ccc(OC)cc2)cs1 (centres undefined) | -2% | x | u | -65*
COc1cc2[nH]c(=S)nc(NCc3ccc(Cl)cc3)c2cc1OC | -4% | 6% | u | u
O=[N+]([O-])c1cccc(COc2ncnc3cc([N+](=O)[O-])ccc23)c1 | -3% | 19% | -88* | -72*
Cc1cc(C(=O)O)ccc1-c1ccc(/C=C2\NC(=O)N(Cc3ccccc3Cl)C2=O)o1 | -5% | 5% | 0 | -3
CCc1nnc(SCC(=O)N2CCCc3ccccc32)nc1CC | -2% | 4% | 5 | -2
CCOC(=O)c1c2c(n(Cc3ccccc3)c1C)C(=O)C(=O)c1ccccc1-2 | -14% | x | -79* | u
Nc1cccc2c1C(=O)N(C(=O)/C=C/c1ccc(F)cc1)C2=O | -8% | 8% | -65* | -10
O=C(CCN1CCOCC1)N/N=C/c1cc(Br)cc(Br)c1O | -6% | 3% | -73* | -83*
O=C(/C=C/c1ccco1)Nc1nc(-c2ccccn2)cs1 | -3% | 7% | x | -74*
COc1cc(/C=N/NC(=O)CCN2CCN(c3ccccc3)CC2)cc(OC)c1OC | -1% | 4% | -80* | -82*
O=C(O)c1ccccc1-c1ccccc1C(=O)Nc1ccc2c(c1)[nH]c(=O)c1ccccc12 | 3% | -17% | -1 | -72*
CCS(=O)(=O)c1ccc(N=Nc2ccc(O)c3ncccc23)c(OC)c1 | -2% | -23% | -93* | -83*
O=c1c(-c2ccccc2)c1-c1ccccc1 | -11% | 4% | x | x
COc1ccc(CN2CCCC(Cn3cc(C(=O)N4CCCC4)nn3)C2)c(O)c1 (centres undefined) | -2% | x | x | x
Cc1ccccc1-c1ccc(CN2CCc3nnc(C(NS(C)(=O)=O)C(C)C)n3CC2)cc1 (centres undefined) | -3% | x | x | x
O=C(NCCCN1CCOCC1)C(=O)N/N=C/c1ccccc1Cl | 2% | 10% | x | 1
Cc1nn2c(-c3cccc(NC(=O)c4ccco4)c3)nnc2c2ccccc12 | -4% | -9% | -88* | -69*
c1ccc(-c2nc3ccccc3[nH]2)nc1 | -7% | 0% | -4 | u
CN(C)S(=O)(=O)c1cccc(NC(=O)CSc2cccc3cccnc23)c1 | -11% | 8% | -91* | -91*
CCOC(=O)c1cnc(-n2[nH]c(C)cc2=O)[nH]c1=O | -3% | 21% | -92* | -77*
Oc1c(CN2CCOCC2)ccc2ccccc12 | -2% | -13% | -1 | -7
